# Experimental data as given in PubChem BioAssay (Tox21).
# Records with an inconclusive call do not appear. A number with no mark means an inactive call. Active and inactive are the calls of the source. Calls come from the whole dose curve.
# Assay: qHTS assay for small molecule agonists of the p53 signaling pathway (AID 651631); note: nearly all actives have a fitted effect of over 15% in size
# Conditions: HCT-116 p53RE-bla reporter, beta-lactamase FRET ratio, 16 h; series mostly up to 73.3 µM
# Description: U.S. Tox21 Program National Center for Advancing Translational Sciences [NCATS] NIH Chemical Genomics Center [NCGC] U.S. Environmental Protection Agency [EPA] National Institutes of Environmental Health Sciences [NIEHS] National Toxicology Program [NTP] U.S. Food and Drug Administration [FDA] Tox21 Assay Overview: p53, a tumor suppressor protein, is activated following cellular insult, including DNA damage and other cellular stresses. The activation of p53 regulates cell fate by inducing DNA repair, cell cycle arrest, apoptosis, or cellular senescence. The activation of p53, therefore, is a good indicator of DNA damage and other cellular stresses. The CellSensor p53RE-bla HCT-116 cell line (Invitrogen) contains a stably integrated beta-lactamase reporter gene under control of the p53 response elements. The activation of the reporter gene under culture conditions can be detected by fluorescence intensity. This cell line was used to screen the Tox21 compound library in a 1536-well plate format and to identify agonists that activate the p53 signaling pathway.
# Tox21 Assay Protocol Summary: The p53RE-bla cells were dispensed at 4,000 cells/5 ul/well in 1536-well black wall/clear bottom plates using a Multidrop dispenser. After the assay plates were incubated at a 37 C/5% CO2 incubator for 5 hours, 23 nL of compounds dissolved in DMSO, positive controls or DMSO only was transferred to the assay plate by a pin tool. The plates were incubated at 37 C for 16 hours. After 1 uL of LiveBLAzerTM B/G FRET substrate was added using a Flying Reagent Dispenser, the plates were incubated at room temperature for 2 hours, and fluorescence intensity was measured by an Envision plate reader.
# % is set by controls: 0 for no effect and ±100 for the full control effect.
SMILES,outcome,activation
Nc1cc(C(=O)O)ccc1Cl,inactive,
CCC(C)(C)C1CCC(=O)CC1,inactive,
CC(=O)Nc1ncc([N+](=O)[O-])s1,inactive,
CCCCCCCCCOCC1CO1 (stereo not given),inactive,
O=C(O)/C=C/c1ccccc1,inactive,
CC(=O)/C=C/c1ccco1,inactive,
C[C@H]1O[C@H](O[C@H]2[C@H](O)[C@@H](O)[C@@H](O[C@H]3[C@H](O)[C@@H](O)[C@H](O)O[C@@H]3CO)O[C@@H]2CO)[C@H](O)[C@@H](O)[C@@H]1N[C@H]1C=C(CO)[C@@H](O)[C@H](O)[C@H]1O,inactive,
FC(F)(F)/C(=N\OCC1OCCO1)c1ccc(Cl)cc1,inactive,
CCCCOC(=O)[C@@H](C)Oc1ccc(Oc2ccc(C(F)(F)F)cn2)cc1,inactive,
Nc1ccnc(=O)[nH]1,inactive,
O=C1OC(=O)c2ccccc21,inactive,
O=C(c1ccc2c(c1)C(=O)OC2=O)c1ccc2c(c1)C(=O)OC2=O,inactive,
OC[C@@H](O)[C@H](O)[C@@H](O)[C@@H](O)CO,inactive,
C1=CCC(c2ccccc2)CC1 (stereo not given),inactive,
OC(CCN1CCCCC1)(c1ccccc1)c1ccccc1,inactive,
C=CCOc1cc(Cl)ccc1C(=O)NCCN(CC)CC,inactive,
CC(C)(C)c1ccc(C=O)cc1,inactive,
CC1(N)CCC(C(C)(C)N)CC1 (stereo not given),inactive,
NC(=O)C1(N2CCCCC2)CCN(CCCC(=O)c2ccc(F)cc2)CC1,inactive,
O=C(O)Cc1cccc(-c2cc(CCCCCCc3ccc(O[C@H]4O[C@H](CO)[C@@H](O)[C@H](O)[C@@H]4O)c(-c4cccc(CC(=O)O)c4)c3)ccc2O[C@H]2O[C@H](CO)[C@@H](O)[C@H](O)[C@@H]2O)c1,inactive,

SMILES,outcome,activation
O=c1[nH]c(=O)c2[nH]c(=O)[nH]c2[nH]1,inactive,
Cc1ccccc1C(=O)N1CC/C(=N\OS(=O)(=O)O)c2ccc(Cl)cc21,inactive,
C[C@H](CCC(=O)NCC(=O)O)[C@H]1CC[C@H]2[C@@H]3[C@H](O)C[C@@H]4C[C@H](O)CC[C@]4(C)[C@H]3C[C@H](O)[C@]12C,inactive,
c1ccc(CNc2ncnc3nc[nH]c23)cc1,inactive,
CCCO,inactive,
C=CCCCCCCCCCCC,,-4.17% [at 8.3 µM]
CC(C)CCO,inactive,
CCOC(=O)CCCCCCCCC(=O)OCC,inactive,
CCC(=O)c1ccc(O)cc1,inactive,
C=C[C@@H](C)CCC=C(C)C,inactive,
C[N+](C)(C)CC(O)CCl (stereo not given),inactive,
CN(C)CCCNCCC#N,inactive,
COc1cc([N+](=O)[O-])ccc1N,inactive,
CC(C)COC(=O)CC(C(=O)OCC(C)C)S(=O)(=O)O (stereo not given),inactive,
CC(C)(c1ccc(Oc2ccc3c(c2)C(=O)OC3=O)cc1)c1ccc(Oc2ccc3c(c2)C(=O)OC3=O)cc1,inactive,
CCOc1ccc(NC(=O)OC(C)C)cc1OCC,inactive,
CC(C)=CC(C)(C)C,inactive,
CC(=O)Nc1ccc(C)cc1,inactive,
CO[Si](CCCS)(OC)OC,inactive,
CCN(CCO)c1cccc(C)c1,inactive,
